The source made the active and inactive calls. Rule for the calls: active = hit-call score of the fitted dose curve at least 0.9, where 1 is the maximum; inactive = score below 0.9.

A short description of the assay: CCTE_Shafer_MEA_acute_per_burst_spike_number_mean: CCTE's Neural Acute Assay for Average Number of Spikes Per Burst, Shafer Lab (AID 2284015).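 Note: hits are decreases in mean spikes per burst versus baseline.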 As to the method: CCTE_Shafer_MEA_acute assay is conducted using Axion Biosystems 48 well microelectrode array (MEA) plates and Maestro recording system. Each well of the MEA plate contains a grid of 16 microelectrodes embedded in the culture surface. Electrically active cells, such as neurons, can be cultured over the electrodes, and electrical activity in these cells can be recorded extracellularly. The spontaneous firing of neurons is captured from each electrode on a microsecond timescale providing both temporally and spatially precise data. […] The CCTE_Shafer_MEA_acute assay uses primary cultures of rat cortical neurons. As these cultures mature over time, neural networks develop functional activity and form cohesive networks in which electrical activity can be highly coordinated. Baseline 40-minute recordings are made on days post-plating 13 or 15, followed by a secondary 40-minute recording after chemical exposure.CCTE_Shafer_MEA_acute_per_burst_spike_number_mean is a component of the CCTE_Shafer_MEA_acute assay. It measures the average number of spikes (action potential firings) in a single-electrode burst (temporally-clustered group of spikes) during a recording in a microelectrode array (MEA) using Axion Biosystems Maestro 768 channel amplifier with the AxIS adaptive spike detector. The recordings before and after chemical treatment are used to calculate a percent change in the mean number of spikes per burst in each well.Data from the assay component CCTE_Shafer_MEA_acute_per_burst_spike_number_mean was analyzed into 1 assay endpoint. This assay endpoint, CCTE_Shafer_MEA_acute_per_burst_spike_number_mean, was analyzed in the negative analysis fitting direction relative to DMSO as the negative control and baseline of activity. Using a type of functional reporter, gain or loss-of-signal activity can be used to understand electrical activity.
Spontaneous activity in the cortical cultures was recorded using an Axion Biosystems Maestro 768 channel amplifier and Axion Integrated Studios (AxIS) v1.8 (or later) software. The amplifier recorded from all channels simultaneously (gain = 1200 x; sampling rate = 12.5 kHz/channel): raw signals were filtered with a Butterworth band-pass filter (300-5000 Hz), which filters out slower local field potentials leaving only fast potentials, i.e., "spikes", arising from extracellular currents associated with action potentials (Pine 2006; Wheeler and Nam 2011). On-line spike detection of filtered signals was conducted with the AxIS adaptive spike detector, using a threshold of 8x the root mean squared (rms) noise on each channel. Any electrodes with rms noise levels greater than 5 uV were grounded (e.g., no data were recorded). Once grounded, an electrode was grounded for the duration of the experiment. All recordings were conducted at 37 C. Wells were deemed usable if on the day of the exposure >/= 10 electrodes were active (defined as >/= 5 spikes/min). On DIV 13 or 15, a minimum of three wells from one cortical culture preparation were treated with each compound (0.03-40 uM). Prior to recording baseline activity, each mwMEA plate was placed in the Maestro at 37 C and allowed to sit for 20 min while firing rates stabilized. Baseline activity (40 min) was recorded before the addition of each compound. An additional 40 min of spontaneous activity was recorded in the presence of each compound. Changes in network parameters relative to baseline were assessed following compound treatment.
`CCOP(=S)(OCC)SCSP(=S)(OCC)OCC`: the molecule was called inactive.
In the case of `CC(C)(C)CC(C)(C)c1ccc(O)cc1`, the molecule was classed as inactive.
Turning to `CCC(C)(C)c1ccc(O)c(C(C)(C)CC)c1`, the AC50 was 20 µM (active).
In the case of `CC(C)(C)c1cc(O)ccc1O`, the result was inactive.
Take `CC(C)(c1ccccc1)c1ccc(O)c(C(C)(C)c2ccccc2)c1`: the molecule was classed as inactive.
The same measure, in the same setting: to `O=C(O)C(Cl)(Cl)Cl` belongs “inactive”; to `CC(=O)[O][Hg][c]1ccccc1`, “inactive”.
On the same count and under the same terms, then `C[C@]12CCC(=O)C[C@@H]1CC[C@@H]1[C@@H]2CC[C@]2(C)[C@@H](O)CC[C@@H]12`, with “inactive”; and `CCC(=O)C(CC(C)N(C)C)(c1ccccc1)c1ccccc1` (centres undefined), with “inactive”.
`ClC1(Cl)C2(Cl)C3(Cl)C4(Cl)C(Cl)(Cl)C5(Cl)C3(Cl)C1(Cl)C5(Cl)C24Cl` (centres undefined): the result was inactive.
In the case of `O=C1C2(Cl)C3(Cl)C4(Cl)C(Cl)(Cl)C5(Cl)C3(Cl)C1(Cl)C5(Cl)C24Cl` (centres undefined), the AC50 was 9.36 µM (active).
Consider `CCCCCCCCc1ccc(O)cc1`, for which the outcome was inactive.
On the same count and under the same terms, to `O=C(Nc1ccc2[nH]ccc2c1)c1cc2cc(F)ccc2n1Cc1cccc(F)c1` belongs “inactive”.
The same measure, in the same setting: then `CC(=O)OC(c1ccccc1)C(Cl)(Cl)Cl` (centres undefined), with “inactive”; and `COC(=O)Cc1ccccc1`, with “inactive”.
As for `C=C(C)C(=O)[O][Sn]([CH2]CCC)([CH2]CCC)[CH2]CCC`, the result was inactive.
Same read-out and setting: then `CCN1CCC2(CC1)COc1cc3c(cc12)N(C(=O)c1ccc(-c2ccc(-c4nnc(C)o4)cc2C)cc1)CC3`, with “inactive”.
Consider `O=C(O)C(F)(F)C(F)(F)C(F)(F)C(F)(F)C(F)(F)C(F)(F)C(F)(F)C(F)(F)C(F)(F)C(F)(F)F`, for which the AC50 was 5.97 µM (active).
On to `CC(C)(OO)c1ccccc1`, for which the result was inactive.
